Bioassay records: PubChem, Broad Institute
F508del corr: F508del CFTR correction, initial screen, CFBE line, single point; CFBE cells, YFP halide quenching; stimulated with forskolin plus potentiator P3; % fluorescence drop versus neutral controls; activity (quench increase), % at 7.58 µM; actives 0.36% (n = 350,000);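 active = mean added fluorescence quench of at least 8% versus neutral control, with both replicates also reaching 8%; inconclusive = only one of the mean or replicate conditions met; inactive = mean below 8% and not both replicates reaching 8%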;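 also: cells transiently co-express mutant CFTR-F508del with the halide-sensitive YFP; corrector assay measuring rescue of mutant channel to the surface after 24 h compound exposure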
Wnt bcat act: Wnt/beta-catenin pathway activators, primary screen, cell-based, plate reader, single point. Wnt/beta-catenin reporter cell assay, activator. activation, % at 9.35 µM. actives 1.2% (n = 300,000). AID 743398, 2014; in the data active = activation above about 30%, passing the limit was not always enough; inconclusive = no clear call, values can overlap the other calls
MITF act: activators of MITF-driven TRPM1 promoter reporter, primary screen, cell-based, SK-MEL-5, luciferase, single point; SK-MEL-5 TRPM1-promoter luciferase, 24 h; % of positive control, neutral wells = 0; activation, % at 12.5 µM; actives 0.75% (n = 300,000); AID 588334, 2011;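 active = mean activation of at least 80% with every replicate also reaching 80%; inconclusive = mean reaches 80% but some replicate falls short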
INS-1E GSIS act: GLuc luminescence reporter in INS-1E cells, primary screen for activators of glucose-dependent secretion of insulin; INS-1E GLuc reporter insulin secretion, 2-3 h; activation, % at 16.6 µM; actives 0.61% (n = 370,000); AID 743287, 2014;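 active = lowest replicate activation of at least 40%, so every replicate reaches that level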
HIV Env fusion: inhibitors of HIV-1 Env-driven cell-cell fusion, primary screen, HeLa-JRFL effector, CEM21 target cells, luciferase; AID 651610, 2012; actives 1.1% (n = 360,000); inhibition, % at 12.3 µM;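 active = mean replicate inhibition score of at least 50 and every replicate individually at or above 50; inconclusive = only one of the two criteria met; inactive = mean below 50 and not all replicates reaching 50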
A number is an active result; [ ] = dose if it differs, or a comment. Shown are actives, neighbours in structure and some others; about 2.7% of the full set was active somewhere.

COCC(=O)Nc1ccc2c(c1)OC[C@H](C)N(Cc1cccc(F)c1)C[C@@H](C)[C@@H](OC)CN(C)C2=O was read as F508del corr inactive, INS-1E GSIS act inactive and HIV Env fusion inactive.
`CC[C@@]12C(=O)N(c3cccc(Cl)c3)C(=O)N1[C@H](c1cccc(C)c1)[C@@H]1C(=O)N(Cc3ccccc3)C(=O)[C@@H]12` gave F508del corr inactive, Wnt bcat act inactive, INS-1E GSIS act inactive and HIV Env fusion inactive.
Screening C=CCOc1ccc2c(OC)c3ccoc3nc2c1OC returned Wnt bcat act 35, MITF act inactive and HIV Env fusion inactive.
Screening C[C@@H]1CCCCO[C@H](CN(C)Cc2ccncc2)[C@@H](C)CN([C@@H](C)CO)C(=O)c2cc(NC(=O)Nc3ccc(F)cc3)ccc2O1 returned F508del corr inactive, INS-1E GSIS act inactive and HIV Env fusion inactive.
`Cc1noc(C)c1NC(=O)N(C)C[C@H]1Oc2c(NS(=O)(=O)c3c(C)noc3C)cccc2C(=O)N([C@@H](C)CO)C[C@H]1C` gave F508del corr inactive, INS-1E GSIS act inactive and HIV Env fusion inactive.
CO[C@@H]1CN(C)C(=O)c2cc(NC(=O)NC3CCCCC3)ccc2OC[C@H](C)N(C(C)=O)C[C@@H]1C was read as F508del corr inactive and INS-1E GSIS act inactive.
`O=C(NCCc1c[nH]c2ccccc12)c1cc(Cl)c2c(c1)OCO2` gave F508del corr inactive, Wnt bcat act 36, MITF act 113, INS-1E GSIS act inactive and HIV Env fusion inactive.
For COC(=O)[C@]12C[C@H](CC(=O)NCCC(C)C)C(=O)N(Cc3ccc4c(c3)OCO4)C1=C[C@H](C(C)(C)C)O[C@@H]2C the results were F508del corr inactive, Wnt bcat act inactive and HIV Env fusion inactive.
Cc1ccc2c(c1)CCCN2C(=O)CCc1nc2ccccc2c(=O)[nH]1 was read as F508del corr 22, Wnt bcat act inactive and INS-1E GSIS act inactive.
`O=C(NCCc1cccs1)c1ccc(Cl)c(Cl)c1` gave F508del corr inactive, Wnt bcat act 37, MITF act 94, INS-1E GSIS act inactive and HIV Env fusion inactive.
c1ccc2c(c1)CCN(c1ncnc3c1[nH]c1ccccc13)C2 was read as MITF act inactive and HIV Env fusion 87.
Screening O=C(Cn1cnc2ccccc2c1=O)c1ccccc1 returned HIV Env fusion inactive.
Screening O=C(C1CCC1)N1CC(=O)N2[C@@H](CO)[C@@H](c3ccc(C#CCc4ccccc4)cc3)[C@@H]2C1 returned F508del corr inactive and INS-1E GSIS act inactive.
`COc1ccc(C(C)=O)cc1Cn1cnc2c(cnn2C)c1=O` gave F508del corr inactive, Wnt bcat act inactive, MITF act inactive, INS-1E GSIS act 50 and HIV Env fusion inactive.
For CC(=O)Nc1cnc(-c2cc(C)c(O)c(C)c2)cn1 the results were F508del corr inactive, Wnt bcat act inactive, INS-1E GSIS act inactive and HIV Env fusion inactive.
For CC1(C(=O)NCc2ccccc2)CCC(=O)N1C1CCN(Cc2ccccc2)CC1 (stereo unspecified) the results were F508del corr inactive, Wnt bcat act inactive, INS-1E GSIS act inactive and HIV Env fusion inconclusive.
`COc1ccc(C/C(C)=N\NC(=O)c2c[nH]c3ccccc23)cc1OC` gave F508del corr inactive, Wnt bcat act 39.4, MITF act inactive, INS-1E GSIS act inactive and HIV Env fusion inactive.
`COc1ccccc1/C=C/C=N/NC(=O)c1ccccn1` gave F508del corr inactive, Wnt bcat act inactive, MITF act 97 and HIV Env fusion inactive.
For COc1ccc(CCNC(=O)COC(=O)CCC(=O)c2ccc(F)cc2)cc1OC the results were F508del corr inactive, Wnt bcat act inactive, MITF act inactive, INS-1E GSIS act 86.7 and HIV Env fusion inactive.
`CO[C@H]1CN(C)C(=O)c2cc(NC(=O)C3CC3)ccc2OC[C@@H](C)N(CCc2ccccc2)C[C@@H]1C` gave F508del corr inactive, INS-1E GSIS act inactive and HIV Env fusion inactive.
COc1ccc2oc(C(=O)Nc3ccc(C)cn3)c(C)c2c1 was read as F508del corr inactive, Wnt bcat act 38, MITF act inactive, INS-1E GSIS act inactive and HIV Env fusion inactive.
`c1ccc(N=Nc2ccc(C3=NCCO3)cc2)cc1` gave F508del corr inactive, Wnt bcat act 44, INS-1E GSIS act inactive and HIV Env fusion inactive.
Cc1ccc(C(=O)CCC(=O)OCC(=O)Nc2ccccc2SCC#N)cc1 was read as F508del corr inactive, Wnt bcat act inactive, MITF act inactive, INS-1E GSIS act inactive and HIV Env fusion inactive.
For CO[C@H]1CN(C)C(=O)c2cc(NC(=O)c3ccccc3)ccc2OC[C@H](C)N(C)C[C@H]1C the results were F508del corr inactive and INS-1E GSIS act inactive.
CCCN1C(=O)C(O)(CC(=O)c2cccc(OC)c2)c2ccccc21 (stereo unspecified) was read as MITF act inactive and INS-1E GSIS act inactive.
Screening O=C(COC(=O)C1CC1)Nc1ccc2c(c1)OCO2 returned F508del corr inactive, Wnt bcat act 46.6, MITF act inactive, INS-1E GSIS act inactive and HIV Env fusion inactive.
Screening CCc1ccc(Nc2ncc3c(n2)CC(C)(C)CC3=O)cc1 returned F508del corr inactive, Wnt bcat act 57, MITF act 102, INS-1E GSIS act inactive and HIV Env fusion inactive.
For C[C@H](CO)N1C[C@H](C)[C@@H](CN(C)S(C)(=O)=O)Oc2ccc(NC(=O)CCCCCC(=O)Nc3ccccc3N)cc2CC1=O the results were F508del corr inactive, INS-1E GSIS act inactive and HIV Env fusion inactive.
`Cc1ccc(C(=O)CSc2nnc(-c3ccco3)n2Cc2ccccc2)cc1` gave Wnt bcat act inactive, MITF act inactive and HIV Env fusion inactive.
`CCOC(=O)C1CCN(C(=O)c2cc3cc(C)ccc3[nH]2)CC1` gave F508del corr inactive, Wnt bcat act 34, INS-1E GSIS act inactive and HIV Env fusion inactive.
For CO[C@H]1CN(C)C(=O)c2cc(NC(=O)C3CC3)ccc2OC[C@@H](C)N(C(=O)C2CCOCC2)C[C@@H]1C the results were F508del corr inactive, INS-1E GSIS act inactive and HIV Env fusion inactive.
For COc1ccccc1OCc1cc(-c2ccccc2)no1 the results were MITF act 95, INS-1E GSIS act inactive and HIV Env fusion inactive.
Screening Cc1ccc(S(=O)(=O)N(C)C)cc1NC(=O)CCc1c[nH]c2ccccc12 returned F508del corr inactive, Wnt bcat act inactive, MITF act inactive and HIV Env fusion inactive.
For COc1ccc(N=C2SC(CC(=O)Nc3ccccc3F)C(=O)N2Cc2ccco2)cc1 (stereo unspecified) the results were MITF act inactive, INS-1E GSIS act inactive and HIV Env fusion inactive.
`COCCNC(=O)C[C@@H]1C[C@H]2c3cc(N(C)C)ccc3O[C@H]2[C@@H](CO)O1` gave F508del corr inactive, INS-1E GSIS act inactive and HIV Env fusion 65.4[16.7 µM].
